Results filed as inconclusive are left out. A call without a number means that no potency is given here. Calls of active or inactive are those of the source. Calls come from the whole dose curve; as a rule, active = well fitted inhibition curve with a large enough effect in the repeat runs; inconclusive = weak or mixed curves; inactive = no such curve, though single readings can be large or run the other way.
Biological target: Cytochrome P450 2C19 (Homo sapiens) (UniProt P33261)
Test: Cytochrome P450 Family 2 Subfamily C Member 19 (CYP2C19) small molecule antagonists: luciferase reporter qHTS assay (AID 1671197); note: nearly all actives have a fitted effect of over 65% in size
Conditions: P450-Glo CYP2C19 enzyme, luciferin luminescence, 1 h; series mostly up to 115 µM
Method in brief: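 P450-Glo CYP2C19 system: enzyme-substrate mix with compound 10 min at room temperature, then NADPH regeneration solution, 1 h at 37C. Proluciferin-to-luciferin conversion detected by luminescence after 20 min with detection reagent; ketoconazole as positive control.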
Potency is the fitted concentration of half-maximal effect.

Cytochrome P450 2C19 (Homo sapiens), sequence (P33261 whole entry, looked up): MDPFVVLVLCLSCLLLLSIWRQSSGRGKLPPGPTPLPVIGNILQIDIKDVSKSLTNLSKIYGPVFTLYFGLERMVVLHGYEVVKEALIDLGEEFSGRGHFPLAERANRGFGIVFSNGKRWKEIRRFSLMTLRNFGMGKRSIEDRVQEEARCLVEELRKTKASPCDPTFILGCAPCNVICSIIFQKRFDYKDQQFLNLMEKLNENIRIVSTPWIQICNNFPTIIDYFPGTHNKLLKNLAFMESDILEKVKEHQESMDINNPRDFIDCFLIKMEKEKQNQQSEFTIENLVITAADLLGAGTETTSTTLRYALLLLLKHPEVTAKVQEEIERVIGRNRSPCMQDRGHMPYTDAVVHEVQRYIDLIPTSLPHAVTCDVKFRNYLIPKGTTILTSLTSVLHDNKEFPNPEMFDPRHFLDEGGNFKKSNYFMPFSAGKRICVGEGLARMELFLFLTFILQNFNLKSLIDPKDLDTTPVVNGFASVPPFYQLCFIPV

Row | Structure (SMILES) | Potency
1 | Nc1cccc(S(=O)(=O)O)c1 | inactive
2 | COC(=O)C(C)O (stereo not given) | inactive
3 | CN1CCN(c2c(F)cc3c(=O)c(C(=O)O)cn4c3c2SCC4)CC1 | inactive
4 | C=CCCCCCCCCO | inactive
5 | N#Cc1ccc(C(c2ccc(C#N)cc2)n2cncn2)cc1 | 13.3 µM (active)
6 | CCN(CC)CC1CCCCN1CC(=O)N1c2ccccc2C(=O)Nc2cccnc21 (stereo not given) | inactive
7 | Cc1c[nH]c(=S)[nH]c1=O | 79.9 µM (active)
8 | CCOC(=O)CS | 82 µM (active)
9 | Nc1ccc2ccccc2c1S(=O)(=O)O | 40.7 µM (active)
10 | CCOC(=O)C1CC(=O)C(=C(O)C2CC2)C(=O)C1 (stereo not given) | 71 µM (active)
11 | CC/C=C\CCOC(=O)C(C)C | inactive
12 | O=C(CC(=O)C(F)(F)F)c1ccccc1 | 36.1 µM (active)
13 | CCCCCCCCc1ccc(S(=O)(=O)O)cc1 | inactive
14 | CCCOCCC | inactive
15 | CC(C)(CO)[C@@H](O)C(=O)NCCC(=O)O | inactive
16 | Cc1ccc(C=O)s1 | inactive
17 | CS(=O)(=O)c1ccc([C@@H](O)[C@@H](CF)NC(=O)C(Cl)Cl)cc1 | 21.9 µM (active)
18 | CC(C)(C)c1cccc(O)c1 | inactive
19 | CCCCCCCCCCCCCCCCOP(=O)([O-])OCC[N+](C)(C)C | inactive
20 | Cc1nnc(SCC2=C(C(=O)O)N3C(=O)[C@@H](NC(=O)Cn4cnnn4)[C@H]3SC2)s1 | inactive
21 | O=Cc1ccc(O)c(O)c1O | inactive
22 | Cc1ccc(C)c(N)c1 | 7.11 µM (active)
23 | CC(C)Nc1nc(N)nc(Cl)n1 | inactive
24 | COC(=O)/C=C(/C)N | inactive
25 | CCCCCCCOC(=O)CCC | 79.6 µM (active)
